Percent Effect data for 5 compounds are collected here from ChEMBL document CHEMBL3988442, “University of Dundee, Small-Polar-MMV Screening Library” (2021).

For part of these data: Potency and affinity values are given separately.

Set-up in all cases: scale not given: direction of the effect not stated beside the values
Experiment [1] deals with Protein translocase subunit SecA (Escherichia coli (strain K12)) (UniProt P10408). Kind of experiment: Assay to Identify E. coli SecA ATPase Inhibitors. The following applies: 30 µM. It counts as functional.
In experiment [2] the target is T1, Ubiquitin-activating enzyme e1, putative (Leishmania donovani (strain BPK282A1)) (UniProt E9BSI1).
T1 sequence (whole entry): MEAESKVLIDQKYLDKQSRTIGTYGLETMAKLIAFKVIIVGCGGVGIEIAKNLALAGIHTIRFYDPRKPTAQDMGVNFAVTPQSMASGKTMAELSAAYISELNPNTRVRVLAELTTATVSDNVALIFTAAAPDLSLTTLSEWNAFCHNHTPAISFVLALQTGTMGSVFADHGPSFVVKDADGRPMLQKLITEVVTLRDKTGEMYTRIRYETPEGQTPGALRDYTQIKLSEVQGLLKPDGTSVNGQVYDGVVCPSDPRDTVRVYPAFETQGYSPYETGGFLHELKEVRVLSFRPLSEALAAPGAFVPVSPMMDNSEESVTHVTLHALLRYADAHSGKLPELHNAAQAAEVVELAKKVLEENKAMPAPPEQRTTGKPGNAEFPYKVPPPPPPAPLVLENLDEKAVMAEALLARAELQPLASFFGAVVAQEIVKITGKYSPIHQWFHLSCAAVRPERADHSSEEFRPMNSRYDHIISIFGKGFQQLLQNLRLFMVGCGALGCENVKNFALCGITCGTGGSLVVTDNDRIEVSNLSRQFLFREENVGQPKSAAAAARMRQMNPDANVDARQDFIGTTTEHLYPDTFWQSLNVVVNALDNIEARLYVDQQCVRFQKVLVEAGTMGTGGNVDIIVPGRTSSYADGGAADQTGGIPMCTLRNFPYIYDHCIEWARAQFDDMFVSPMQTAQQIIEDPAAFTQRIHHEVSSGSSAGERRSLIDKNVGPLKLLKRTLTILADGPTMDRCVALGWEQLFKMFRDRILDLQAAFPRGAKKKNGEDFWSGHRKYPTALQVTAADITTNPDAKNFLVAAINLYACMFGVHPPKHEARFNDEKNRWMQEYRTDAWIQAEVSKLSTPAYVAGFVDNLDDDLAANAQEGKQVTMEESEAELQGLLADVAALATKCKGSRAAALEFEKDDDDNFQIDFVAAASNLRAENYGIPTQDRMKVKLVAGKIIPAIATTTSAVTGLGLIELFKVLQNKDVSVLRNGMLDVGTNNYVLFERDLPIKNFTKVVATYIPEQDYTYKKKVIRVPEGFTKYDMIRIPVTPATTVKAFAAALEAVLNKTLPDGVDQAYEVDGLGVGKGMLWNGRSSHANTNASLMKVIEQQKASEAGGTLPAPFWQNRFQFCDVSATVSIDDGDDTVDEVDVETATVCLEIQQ
The experiment can be described thus: Leishmania donovani Ubiquitin Activating Enzyme (LdE1). Type of experiment: functional. The following applies: 30 µM.

For experiment [3], the target named is T2, Aspartate--tRNA(Asp/Asn) ligase (Mycobacterium tuberculosis (strain ATCC 25618 / H37Rv)) (UniProt P9WFW3). Also: in the data most compounds retested in dose-response had high values.
T2 sequence (whole entry): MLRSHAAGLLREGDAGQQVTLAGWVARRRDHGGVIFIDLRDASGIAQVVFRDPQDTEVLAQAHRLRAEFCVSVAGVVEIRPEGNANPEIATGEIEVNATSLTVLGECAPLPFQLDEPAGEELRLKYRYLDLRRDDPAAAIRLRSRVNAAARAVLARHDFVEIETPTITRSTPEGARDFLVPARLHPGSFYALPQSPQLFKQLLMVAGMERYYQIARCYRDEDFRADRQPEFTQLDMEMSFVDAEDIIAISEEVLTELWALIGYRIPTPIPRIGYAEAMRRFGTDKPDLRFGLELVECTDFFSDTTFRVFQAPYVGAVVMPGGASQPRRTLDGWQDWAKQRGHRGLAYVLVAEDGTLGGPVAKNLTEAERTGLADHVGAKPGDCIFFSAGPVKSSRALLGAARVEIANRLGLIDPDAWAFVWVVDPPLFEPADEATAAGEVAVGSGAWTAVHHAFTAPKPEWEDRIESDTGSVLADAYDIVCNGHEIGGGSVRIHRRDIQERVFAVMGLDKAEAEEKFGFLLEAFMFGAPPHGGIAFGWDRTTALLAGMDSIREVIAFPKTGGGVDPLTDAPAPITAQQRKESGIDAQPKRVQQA
Kind of experiment: Assay for Asp RNA synthetase-1 from Mycobacterium tuberculosis. It counts as functional. The following applies: 30 µM.

The target of experiment [4] is Sialic acid-binding Ig-like lectin 9 (Homo sapiens) (UniProt Q9Y336). Kind of experiment: Hs-Siglec9 ALPHAscreen SOP 20170721. The following applies: 10 µM. Background: In Alpha technology, singlet oxygen from a donor bead excites a nearby acceptor bead.
Another experiment concerns Trypanosoma cruzi. Kind of experiment: Trypanosoma cruzi phosphomannomutase and mannose-1-phosphate guanylyltransferase assay. Type of experiment: functional. The following applies: 10 µM.
Experiment [5] deals with T3, Arginase-2, mitochondrial (Homo sapiens) (UniProt P78540).
T3 sequence (whole entry): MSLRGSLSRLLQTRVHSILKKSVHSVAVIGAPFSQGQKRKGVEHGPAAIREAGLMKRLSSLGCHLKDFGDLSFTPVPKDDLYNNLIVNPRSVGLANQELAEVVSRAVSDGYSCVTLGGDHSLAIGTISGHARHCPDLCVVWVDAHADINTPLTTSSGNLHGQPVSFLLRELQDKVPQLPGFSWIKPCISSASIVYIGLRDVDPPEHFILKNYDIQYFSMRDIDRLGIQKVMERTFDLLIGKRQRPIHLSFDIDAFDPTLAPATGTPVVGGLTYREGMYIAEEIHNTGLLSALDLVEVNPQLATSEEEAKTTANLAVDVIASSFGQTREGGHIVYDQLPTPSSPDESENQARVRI
Kind of experiment: in vitro enzyme assay to detect the production of urea directly proportional to the activity of Arginase II. Also: in the data most compounds retested in dose-response had high values. Type of experiment: functional. Particulars: 33.3 µM.

Experiment [6] concerns the target T4, Proteasome subunit beta (Trypanosoma cruzi) (UniProt O96673).
T4 sequence (whole entry): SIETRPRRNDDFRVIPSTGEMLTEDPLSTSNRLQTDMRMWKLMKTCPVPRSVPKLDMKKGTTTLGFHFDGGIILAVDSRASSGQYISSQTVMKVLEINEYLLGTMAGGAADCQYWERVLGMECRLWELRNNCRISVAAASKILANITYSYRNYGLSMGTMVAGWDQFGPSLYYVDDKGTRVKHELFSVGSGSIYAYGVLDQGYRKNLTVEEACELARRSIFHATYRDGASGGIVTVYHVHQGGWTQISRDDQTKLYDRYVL
The experiment can be described thus: Trypanosoma cruzi proteasome chymotrypsin-like activity (TcProtChymo) assay. Also: in the data most compounds retested in dose-response had high values. The following applies: 9.37 µM. Type of experiment: functional.

The species entered for another experiment is Homo sapiens. Kind of experiment: To identify inhibition of the IFN signalling (Jak-Stat) pathway via expression of an eGFP reporter gene under the control of an IFN-stimulated response element (ISRE) containing MxA promoter. It counts as functional. Particulars: 30 µM. A general note: In a reporter assay the amount or activity of a reporter protein is the signal.

Experiment [7] deals with Shiga toxin 2 (Escherichia coli O157:H7) (UniProt P09385+P09386). Kind of experiment: E. coli 0.157:H7 Shiga Toxin SOP - stx2 screening assay. Type of experiment: functional. The following applies: 30 µM.
Experiment [8] concerns the target T5, Tyrosyl-tRNA synthetase, putative (Trypanosoma cruzi (strain CL Brener)) (UniProt Q4DSP6).
T5 sequence (whole entry): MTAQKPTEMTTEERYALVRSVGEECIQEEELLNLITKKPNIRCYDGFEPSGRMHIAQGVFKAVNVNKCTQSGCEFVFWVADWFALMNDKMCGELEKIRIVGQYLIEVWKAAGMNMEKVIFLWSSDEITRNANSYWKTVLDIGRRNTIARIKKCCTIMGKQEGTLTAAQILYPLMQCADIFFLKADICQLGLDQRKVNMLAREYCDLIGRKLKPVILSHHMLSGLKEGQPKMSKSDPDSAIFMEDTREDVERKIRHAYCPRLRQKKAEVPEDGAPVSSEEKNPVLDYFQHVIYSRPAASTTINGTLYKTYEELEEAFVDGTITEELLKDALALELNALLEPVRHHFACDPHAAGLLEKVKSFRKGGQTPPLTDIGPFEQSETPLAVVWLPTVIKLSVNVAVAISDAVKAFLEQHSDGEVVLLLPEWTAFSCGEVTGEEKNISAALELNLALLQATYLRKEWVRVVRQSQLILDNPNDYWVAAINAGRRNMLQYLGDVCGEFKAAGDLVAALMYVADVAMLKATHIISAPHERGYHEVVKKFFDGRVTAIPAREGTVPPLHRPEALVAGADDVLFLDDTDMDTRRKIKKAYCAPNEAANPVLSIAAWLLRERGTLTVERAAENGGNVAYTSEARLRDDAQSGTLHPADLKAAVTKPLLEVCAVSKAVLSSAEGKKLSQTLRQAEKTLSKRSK
Kind of experiment: Trypanosoma cruzi tyrosyl tRNA synthetase (TcYRS) _High Tyrosine SOP. Also: in the data most compounds retested in dose-response had high values. It counts as functional. Particulars: 30 µM.

In experiment [9] the target is T5, Tyrosyl-tRNA synthetase, putative (Trypanosoma cruzi (strain CL Brener)). Kind of experiment: Trypanosoma cruzi tyrosyl tRNA synthetase (TcYRS) SOP. It counts as functional. Particulars: 30 µM.
The target in experiment [10] is Chromo domain-containing protein 1 (Saccharomyces cerevisiae (strain ATCC 204508 / S288c) (Baker's yeast)) (UniProt P32657). The experiment can be described thus: ScCHD-1 Enzyme Inhibition Assay. Also: in the data most compounds retested in dose-response had high values. It counts as functional. Particulars: 30 µM.
Experiment [11] deals with AMP-activated protein kinase, AMPK (Homo sapiens) (UniProt P54646+O43741+P54619+Q9UGJ0+Q9Y478+Q13131+Q9UGI9). The experiment can be described thus: AMP-dependent Kinase enzyme assay. An in vitro enzyme assay that detects ADP turnover that is directly proportional to AMPK activity. This uses naive AMPK that is activated during the assay with MK-8722. It counts as functional. Particulars: 30 µM.

Chain of Protein translocase subunit SecA (Escherichia coli (strain K12)) (P10408 whole entry): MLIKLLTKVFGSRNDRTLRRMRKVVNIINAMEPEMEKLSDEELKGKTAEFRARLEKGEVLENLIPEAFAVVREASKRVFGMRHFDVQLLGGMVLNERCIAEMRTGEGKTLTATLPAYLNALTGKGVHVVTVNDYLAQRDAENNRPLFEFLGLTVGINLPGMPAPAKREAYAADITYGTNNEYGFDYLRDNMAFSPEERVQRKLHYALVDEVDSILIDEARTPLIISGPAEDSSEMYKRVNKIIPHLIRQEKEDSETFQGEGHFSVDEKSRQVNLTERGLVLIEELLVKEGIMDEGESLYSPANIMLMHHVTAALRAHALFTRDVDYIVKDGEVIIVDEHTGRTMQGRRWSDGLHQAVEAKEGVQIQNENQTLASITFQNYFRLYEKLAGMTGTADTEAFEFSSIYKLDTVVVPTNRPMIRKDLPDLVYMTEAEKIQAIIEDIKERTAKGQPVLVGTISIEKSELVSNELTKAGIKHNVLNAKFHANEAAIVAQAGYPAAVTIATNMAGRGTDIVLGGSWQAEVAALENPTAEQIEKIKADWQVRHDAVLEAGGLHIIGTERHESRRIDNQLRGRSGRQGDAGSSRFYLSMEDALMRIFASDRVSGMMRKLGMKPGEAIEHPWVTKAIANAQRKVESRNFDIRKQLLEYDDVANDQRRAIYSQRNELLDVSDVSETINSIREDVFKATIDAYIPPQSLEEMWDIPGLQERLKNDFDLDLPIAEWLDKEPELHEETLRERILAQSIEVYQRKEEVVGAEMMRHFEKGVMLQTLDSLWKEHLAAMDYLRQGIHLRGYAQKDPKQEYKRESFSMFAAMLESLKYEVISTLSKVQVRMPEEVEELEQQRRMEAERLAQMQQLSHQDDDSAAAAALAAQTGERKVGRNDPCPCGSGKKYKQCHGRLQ
Chain of Chromo domain-containing protein 1 (Saccharomyces cerevisiae (strain ATCC 204508 / S288c) (Baker's yeast)) (P32657 whole entry, the tested form may be a part): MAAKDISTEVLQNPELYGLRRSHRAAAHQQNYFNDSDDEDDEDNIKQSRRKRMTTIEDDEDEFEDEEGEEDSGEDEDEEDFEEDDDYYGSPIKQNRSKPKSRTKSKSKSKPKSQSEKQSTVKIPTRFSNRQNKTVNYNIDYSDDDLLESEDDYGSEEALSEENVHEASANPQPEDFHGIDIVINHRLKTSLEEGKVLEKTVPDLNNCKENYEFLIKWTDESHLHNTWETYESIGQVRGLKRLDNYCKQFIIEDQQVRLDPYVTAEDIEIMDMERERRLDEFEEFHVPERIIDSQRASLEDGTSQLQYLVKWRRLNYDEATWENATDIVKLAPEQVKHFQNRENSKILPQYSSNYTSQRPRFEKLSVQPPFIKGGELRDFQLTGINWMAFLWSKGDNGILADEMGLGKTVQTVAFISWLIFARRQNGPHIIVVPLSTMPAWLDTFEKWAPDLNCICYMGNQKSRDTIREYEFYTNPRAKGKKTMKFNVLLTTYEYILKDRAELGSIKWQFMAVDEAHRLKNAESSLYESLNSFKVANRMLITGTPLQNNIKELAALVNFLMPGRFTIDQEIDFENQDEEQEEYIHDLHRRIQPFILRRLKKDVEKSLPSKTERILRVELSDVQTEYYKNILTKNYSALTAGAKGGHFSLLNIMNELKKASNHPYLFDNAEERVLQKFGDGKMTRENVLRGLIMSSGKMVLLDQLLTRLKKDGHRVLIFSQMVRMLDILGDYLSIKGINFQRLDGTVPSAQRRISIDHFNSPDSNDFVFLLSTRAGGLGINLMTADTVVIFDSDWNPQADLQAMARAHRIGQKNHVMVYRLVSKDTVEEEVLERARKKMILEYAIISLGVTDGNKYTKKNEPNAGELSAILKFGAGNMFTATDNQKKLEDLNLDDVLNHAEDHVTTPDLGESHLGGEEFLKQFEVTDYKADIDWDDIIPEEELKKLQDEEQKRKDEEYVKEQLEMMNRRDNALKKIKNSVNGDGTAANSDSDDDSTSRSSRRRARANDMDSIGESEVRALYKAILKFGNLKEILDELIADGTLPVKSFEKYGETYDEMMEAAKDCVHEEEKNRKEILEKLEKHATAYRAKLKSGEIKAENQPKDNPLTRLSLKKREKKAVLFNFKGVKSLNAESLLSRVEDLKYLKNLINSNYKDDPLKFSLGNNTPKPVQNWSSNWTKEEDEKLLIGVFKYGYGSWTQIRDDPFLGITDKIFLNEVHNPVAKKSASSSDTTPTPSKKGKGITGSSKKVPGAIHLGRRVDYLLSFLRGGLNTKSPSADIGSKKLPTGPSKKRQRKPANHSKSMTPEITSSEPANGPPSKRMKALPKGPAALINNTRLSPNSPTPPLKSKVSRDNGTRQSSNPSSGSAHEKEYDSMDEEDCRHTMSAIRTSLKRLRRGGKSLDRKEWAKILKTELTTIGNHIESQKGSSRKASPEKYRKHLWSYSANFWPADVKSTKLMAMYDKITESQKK
Chain of Sialic acid-binding Ig-like lectin 9 (Homo sapiens) (Q9Y336 whole entry): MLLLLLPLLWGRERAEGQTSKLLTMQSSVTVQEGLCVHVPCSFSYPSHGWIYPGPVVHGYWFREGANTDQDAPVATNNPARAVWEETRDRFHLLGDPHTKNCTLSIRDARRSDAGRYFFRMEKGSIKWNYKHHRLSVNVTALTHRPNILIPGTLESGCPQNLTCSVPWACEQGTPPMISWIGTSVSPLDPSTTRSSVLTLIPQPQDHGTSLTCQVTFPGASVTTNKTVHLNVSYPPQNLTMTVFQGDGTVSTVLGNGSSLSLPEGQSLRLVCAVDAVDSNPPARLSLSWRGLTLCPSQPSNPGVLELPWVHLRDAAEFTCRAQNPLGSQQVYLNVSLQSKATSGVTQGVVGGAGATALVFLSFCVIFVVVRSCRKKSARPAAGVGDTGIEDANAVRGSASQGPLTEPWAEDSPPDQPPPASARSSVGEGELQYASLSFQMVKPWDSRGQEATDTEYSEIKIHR

`c1ccc(N2CCCC3(CCN(Cc4nccs4)C3)C2)nc1` (stereo not given): the Percent Effect in experiment [1] was -1.98%; in experiment [2], 14.3%; in experiment [3], -1.46%; in experiment [4] it was 3.73%; with Trypanosoma cruzi, 0.75%; in experiment [5] it was -5.94%. The Percent Effect in experiment [6] is 18.4%; in the experiment listed under Homo sapiens, 4.2%; in experiment [7], 7.26%; in experiment [8], 10.6%; in [9], 20%; in experiment [10], -11.5%.
For the compound `COc1ccc(C(=O)C2CCCN(Cc3ccc(C)o3)C2)c(OC)c1` (stereo not given), the Percent Effect was -3.9% in experiment [1]; -5.41% in [2]; -4.91% in experiment [3]; 3.98% in [4]; -2.04% in the experiment on Trypanosoma cruzi; 1.75% in experiment [5]. The Percent Effect in [6] is 7.71%; in the experiment filed under Homo sapiens it was -5.12%; in experiment [7], -2.98%; in experiment [8], 1.6%; in experiment [9] it was 7.32%; in [10] it was 2.92%.
On to `CNCCc1nc2cc(F)ccc2[nH]1`, for which the Percent Effect in [1] was -3.21%; in [2], 0%; in experiment [3], 5.99%; in experiment [11] it was -8.1%; in [4], -3.69%; in the experiment on Trypanosoma cruzi it was -6.13%. For the same compound, the Percent Effect is 5.21% in experiment [5]; 5.23% in experiment [6]; 4.18% in the experiment listed under Homo sapiens; -4.92% in experiment [8]; -8.64% in [9]; -3.45% in experiment [10].
On to `CCN1CCC2(CCC1=O)CN(c1ccnc(SC)n1)CCN2C` (stereo not given), for which the Percent Effect in experiment [1] was -7.58%; in experiment [2], 5.33%; in experiment [3] it was -3.27%; in experiment [11], 2.15%; in experiment [4], 13%; in the experiment on Trypanosoma cruzi, -0.682%. In addition, the Percent Effect in experiment [5] is 6.25%; in experiment [6], 11.2%; in the experiment listed under Homo sapiens, 7.14%; in experiment [8], 3.83%; in experiment [9] it was 8.64%; in experiment [10], -7.61%.
For `CCc1nc(CN2CCN(C(=O)Cc3c(C)noc3C)CC2)cs1`, the Percent Effect is -0.475% in [1]; 12.8% in experiment [2]; -3.43% in [3]; -11.1% in [4]; 2.72% in the experiment with Trypanosoma cruzi; 2.87% in experiment [5]. In addition, the Percent Effect in experiment [6] is 6.06%; in the experiment listed under Homo sapiens, 10.4%; in experiment [7], -8.34%; in experiment [8] it was 6.22%; in experiment [9] it was 13.2%; in experiment [10] it was -5.04%.
